Consider 9 compounds from PubChem BioAssay.

Values without a mark were called inactive.

The assay is described as follows: plasmodial surface anion channel blockers, osmotic lysis – cell-based, P. falciparum Indochina, OD700, 18 h, primary screen (AID 1157). The settings on record: P. falciparum Indochina infected erythrocytes, osmotic lysis OD700, 18 h; higher = more signal, called active from +8 up or from −8 down.
Turning to `CC(C)OC(=O)C=C1C[C@@H](c2ccccc2C(F)(F)F)O[C@@H](c2ccccc2C(F)(F)F)O1`, the z-score is 0.659.
Turning to `COCCCNC(=O)[C@@]1(Cc2ccccc2N=[N+]=[N-])N=C(c2ccc(OCCCO)cc2)O[C@H]1c1ccccc1N=[N+]=[N-]`, the z-score is 5.91.
As for `O=C1C2C=CC(C(O)C3CCCCC3)N(Nc3ccc([N+](=O)[O-])cc3)C2C(=O)N1c1ccccc1` (centres undefined), the z-score was 1.42.
Take `COCC(=C=CC[C@@H](O)c1ccccc1OCCO)C[C@@H](O)c1cc(Cl)cc(Cl)c1O`: the z-score was 0.945.
Regarding `O=C1c2ccccc2[C@](Cc2ccccc2I)(C(=O)NC2CC2)[C@H](c2ccc(CO)cc2)N1Cc1ccccc1`, the z-score was 0.181.
Consider `CCOC(=O)C[C@H]1[C@H](OC(=O)Cc2ccc3c(c2)OCO3)[C@@H](NC(=O)c2ccc3ccccc3c2)c2cc(OCCCO)ccc2N1C(=O)c1ccccc1`, for which the z-score was 0.26.
The figure for `C=CCNC(=O)[C@H]1[C@@H]2C(=O)O[C@@H](c3ccccc3)[C@@H](c3ccccc3)N2[C@@H](c2ccc(OCCO)cc2)[C@]12C(=O)N(C(=O)OCCOC)c1ccccc12` is 0.759; for `CCOC(=O)C[C@H]1[C@H](OC(=O)Cc2ccc3c(c2)OCO3)[C@@H](NC(=O)c2ccc(-c3ccccc3)cc2)c2cc(OCCCO)ccc2N1C(=O)c1ccc2ccccc2n1` it is -0.258; for `C=CCN1C(=O)[C@]2(O[C@H](CCO)[C@@H]([Si](C)(C)c3ccc(OC)cc3)[C@@H]2C)c2cc(N3C(=O)c4cccc5cccc3c45)ccc21` it is 2.83.
